Laboratory results reported in the supplement of paper PMC3334620.
Whole data set: some 33,000 sequences, median “E-score (-0.5 to 0.5)” near -0.054, cut for the highest 2% near 0.35. The entries come from a sample that favours the highest values as a whole.

target: T1, Stb5 (UniProt P38699); experiment: PBM E-score (8-mer binding enrichment) (E-score (-0.5 to 0.5)); higher = stronger / more preferred TF binding; settings: protein concentration: 200 nM; construct: GST-full length
T1 sequence: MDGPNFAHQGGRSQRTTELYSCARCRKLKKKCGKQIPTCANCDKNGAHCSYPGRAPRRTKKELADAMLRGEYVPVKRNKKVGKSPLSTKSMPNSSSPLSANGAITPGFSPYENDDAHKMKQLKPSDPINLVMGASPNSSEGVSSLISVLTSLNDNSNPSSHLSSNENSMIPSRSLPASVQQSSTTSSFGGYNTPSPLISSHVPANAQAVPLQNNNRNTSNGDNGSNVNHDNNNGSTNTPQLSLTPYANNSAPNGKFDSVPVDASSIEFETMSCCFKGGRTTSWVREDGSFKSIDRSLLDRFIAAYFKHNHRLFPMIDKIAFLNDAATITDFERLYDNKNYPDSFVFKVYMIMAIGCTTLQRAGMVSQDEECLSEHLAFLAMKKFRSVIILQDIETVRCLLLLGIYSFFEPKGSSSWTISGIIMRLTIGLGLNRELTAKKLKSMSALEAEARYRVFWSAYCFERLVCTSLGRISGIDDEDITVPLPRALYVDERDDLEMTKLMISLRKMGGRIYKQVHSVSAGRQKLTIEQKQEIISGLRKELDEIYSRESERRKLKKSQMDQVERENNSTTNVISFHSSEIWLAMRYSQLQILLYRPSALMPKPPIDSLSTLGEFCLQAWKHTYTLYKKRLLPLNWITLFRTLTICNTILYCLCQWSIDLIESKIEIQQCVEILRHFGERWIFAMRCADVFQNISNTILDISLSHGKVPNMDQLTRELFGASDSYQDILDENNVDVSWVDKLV
Protocol: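 Universal 'all 10-mer' protein binding microarrays (Agilent AMADID 015681) probed with GST-tagged S. cerevisiae TFs (full-length or DBD) made by in vitro transcription/translation (PURExpress), about 100-200 nM. Bound TF was detected with fluorescent anti-GST. Each ungapped 8-mer (which stands for itself and its reverse complement) is scored by the PBM enrichment score (E-score), a modified Wilcoxon-Mann-Whitney statistic from -0.5 to +0.5, computed with the Universal PBM Analysis Suite. Scale: above 0.35 generally sequence-specific binding.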

Sequence | PBM E-score
GAAACCCA | 0.0284
AATCACCA | -0.0307
CGGACTGA | 0.359
AGTCTCAT | -0.154
ACTATTCA | -0.084
ATCGCCAG | -0.0866
AGACCGAT | 0.272
ATCTCTCC | 0.216
CGCAAAGA | 0.016
CCCGAGAC | 0.146
CGGGTGTC | 0.00649
CCCAACCA | -0.0714
GAATAAGA | 0.0303
GCCACCGA | 0.139
CTGCTATA | 0.0793
CACCGCAG | 0.344
CGACACCA | 0.0464
AGCGGCCT | 0.377
AGAGTCCT | -0.216
ATGGTCTA | -0.23
ATGCCGAG | 0.147
AGCTACAG | -0.215
AAGCCCTT | -0.131
CATCCCGA | 0.1
CGACACCG | 0.371

Sequence | PBM E-score
CGGACCAA | 0.376
AATAGCAG | -0.0777
GCGGTGAC | 0.358
CGACGATC | -0.058
ACTCCCCA | -0.225
CATTACCG | 0.205
CAGAGTAC | -0.0917
AGTACCGC | 0.435
TAAGCGGA | 0.209
AGTGATAC | -0.128
GACAGTTA | -0.0979
ACGGACCT | 0.426
GAACTCAC | -0.221
CCTCCGCG | 0.157
GACAAAGA | -0.0701
CACACCGA | 0.344
ACACCGAG | 0.369
AATGTCCA | -0.0901
AACCGACG | 0.286
AGCGCCTC | -0.0428
AACCCCCC | 0.0126
ACCCGTGC | -0.0288
GGGCTATA | 0.0715
GCACTCAA | -0.0587
CATCCATG | -0.205

Sequence | PBM E-score
CCGACGCG | 0.378
ACCGGCGG | 0.403
AGGCTCCG | 0.246
CCAGAGGG | -0.0691
ACTCCGGC | 0.307
TGGAGACA | -0.254
ATAGCGCG | 0.0127
CGGCGCGA | 0.373
CGGGGACA | 0.415
CACTTGCG | -0.0879
CGGGAATA | 0.456
AGCCCGCT | 0.317
CCCCGGGC | 0.265
ATAAATCA | -0.129
GACCGCGA | 0.31
GAGGCTGC | -0.213
CCGCGCCG | 0.288
CCGCCCCG | 0.409
CCTGACCA | -0.291
ACCCCGAC | 0.444
CCGTGTTC | 0.137
CAGAGTGG | -0.19
GGCCACGA | 0.111
CTCACCGC | 0.164
CGCAGCAA | -0.192

Sequence | PBM E-score
CACCGCGG | 0.419
CAGCTGTC | -0.31
CAATTAAA | -0.00358
ATCTCCAG | 0.0194
CGTTGTAA | -0.00989
CGGACATC | 0.256
CAGCCCGG | 0.246
AATGGATA | 0.135
CCCACCGG | 0.303
GGCCGTTA | 0.213
AAAGTATG | -0.172
AACCCCGT | 0.448
CGGACCTA | 0.466
AATTGGCC | -0.224
CGGCGGAC | 0.377
AATCCGCG | 0.21
AGGGGCGA | -0.0945
GGCCGATA | 0.266
TGGTTTAA | -0.231
GTGCACCA | -0.17
CGCGGACA | 0.315
ACGGACAT | 0.41
GACCGATC | 0.323
GGCACCGA | 0.351
AGCGGGCC | 0.23

Sequence | PBM E-score
ATCTGGTC | -0.153
CCAAGCAG | -0.122
AGATCCAT | 0.0463
AAACAGAG | -0.197
GCCCCTAC | 0.076
CCGCCGGC | 0.421
CGTCGGGA | 0.337
CCTTAATC | 0.109
CTAAGAAC | 0.00444
AACCGTAG | -0.118
CGGTTGTA | 0.309
ACCGGGTC | 0.19
ATAGCACC | 0.396
TCGCGCAA | -0.136
CGGTGTGC | 0.219
AACGCGAC | -0.173
CAGCGGCA | 0.198
AGGCCCTA | -0.0592
CGGGGGTA | 0.451
CTGGACTC | -0.169
CGACTTAA | -0.0485
ACTGCCGC | 0.311
CCAATGCG | -0.208
AAGACCGA | 0.414
ACTACCGC | 0.329

Sequence | PBM E-score
CCCGACGG | 0.437
AAGATACG | -0.0742
AGATCAAG | -0.211
CACTGCTC | -0.117
ACCGCGGC | 0.412
CCCTGCAG | -0.0201
AGTCCGCC | 0.42
AGCCCGGG | 0.189
AGGTTATA | -0.0254
ACCGCCGA | 0.405
CTGCCGTC | 0.121
CCGGCGGA | 0.385
TGTGATAA | -0.171
TTCTCCAA | -0.0481
CGGCTTTC | 0.061
GGGGGAAA | 0.165
AACTCCAT | 0.144
ATGAAAGC | -0.0893
CGGCCGCA | 0.235
ACAAAGCA | -0.0624
ATTGCCGC | 0.351
AGGCGGGA | 0.234
CATGCGGA | 0.167
ACTTTCCA | -0.0496
TCTAGTCA | -0.11

Sequence | PBM E-score
GCCGACCC | 0.267
ATTCTTGG | -0.0109
AGGAGGTA | -0.0118
CCTGTTTA | 0.0509
TGTCTTAA | 0.00631
AATGTGCC | 0.145
CCCGGTGC | 0.315
AGTCTGGG | -0.291
GGCCCCGA | 0.23
AATCCCAA | 0.0066
CGGATTTC | 0.223
AGGACCAA | -0.115
GACCACAC | -0.152
CCCCGCTA | 0.399
CCCGCGGA | 0.322
CGGATCTA | 0.424
AATACCCT | -0.00882
GCTGGCCC | -0.184
TGGACCCA | -0.218
AATGCTGT | -0.0756
AAGCGTGC | -0.171
CTTTAAGA | 0.0831
